This is a sample that favours compounds with a hit; in the whole collection about 2.8% have one here.
Furin inh: human furin inhibitors, primary screen, biochemical, fluorescence intensity. P09958. purified furin, fluorogenic substrate cleavage. inhibition, % at 20 µM or 30 µM. 0.061% of 220,000 active; in the data active = inhibition above about 25%
EP2 modulator: EP2 receptor modulators, cAMP readout, primary screen, cell-based, HTRF cAMP, PGE2 stimulation; Prostaglandin E2 receptor EP2 subtype (Homo sapiens), P43116; EP2-expressing cells, cAMP HTRF FRET, PGE2 co-stimulation; induction, % at 25 µM; 0.83% of 260,000 active;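 active = compounds whose cAMP rise, as percent of the full-agonist control response, exceeds 60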;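 also: rat C6 glioma line stably carrying human EP2 under a CMV promoter; the protocol text gives 20 µM as final concentration; 100% = response of wells given 1 µM PGE2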
PGE2 EP2 inh: human EP2 receptor antagonists, primary screen, TR-FRET cAMP, C6 glioma cells; Prostaglandin E2 receptor EP2 subtype (Homo sapiens), P43116; C6 glioma cells expressing human EP2; cells stimulated with saturating PGE2; inhibition, % at 25 µM; 0.52% of 260,000 active; AID 1422, 2008;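 active = percent inhibition above 40 after rounding to a whole number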;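 also: rat C6 glioma host cells with rolipram phosphodiesterase inhibitor present; the protocol text gives 20 µM as final concentration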
Wee1 degr inh: Wee1 degradation inhibitors, primary screen, cell-based, HeLa, Wee1K328M-luciferase, luminescence | Wee1-like protein kinase (Homo sapiens), P30291 | HeLa Luc-Wee1K328M stability; 100% = proteasome inhibitor MG132 effect | reporter increase, % at 5 µM | 1.2% of 220,000 active | AID 1321, 2008;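 active = activation above the mean of all tested compounds plus 3 SD, set per screening run, cut at about 8.8% in these data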;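 also: cells exposed to compound for 20 h before luminescence read; 0% = DMSO alone and 100% = MG132 at 30 µM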
Target sequence (P30291 whole entry K328M): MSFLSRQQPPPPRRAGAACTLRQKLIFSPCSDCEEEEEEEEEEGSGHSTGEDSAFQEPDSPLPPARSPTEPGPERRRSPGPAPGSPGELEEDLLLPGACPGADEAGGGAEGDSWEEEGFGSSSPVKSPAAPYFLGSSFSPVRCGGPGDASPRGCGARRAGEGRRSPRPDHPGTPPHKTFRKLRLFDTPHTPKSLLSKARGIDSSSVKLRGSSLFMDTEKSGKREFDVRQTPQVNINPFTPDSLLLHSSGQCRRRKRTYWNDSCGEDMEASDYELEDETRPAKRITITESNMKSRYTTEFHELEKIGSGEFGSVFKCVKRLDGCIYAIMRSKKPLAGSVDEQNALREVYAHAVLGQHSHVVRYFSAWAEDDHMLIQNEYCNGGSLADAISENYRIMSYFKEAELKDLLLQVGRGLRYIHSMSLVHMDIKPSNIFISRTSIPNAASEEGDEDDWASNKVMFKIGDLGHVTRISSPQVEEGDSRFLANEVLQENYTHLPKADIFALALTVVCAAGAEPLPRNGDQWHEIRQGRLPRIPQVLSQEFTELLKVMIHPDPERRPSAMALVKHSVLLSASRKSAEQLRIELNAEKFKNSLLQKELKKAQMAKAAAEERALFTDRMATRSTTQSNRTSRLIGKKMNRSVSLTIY
p47phox inh: p47phox/p22phox peptide binding inhibitors, primary screen, biochemical, uHTS, NADPH oxidase regulatory subunit; Neutrophil cytosol factor 1 (Homo sapiens), P14598; fluorescence polarization, 2 h; inhibition, % at 24.7 µM; 0.53% of 220,000 active; AID 1274, 2008;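 active = inhibition above about 30%, limit read from the data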;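 also: 0% = p47phox with labelled peptide and 100% = labelled peptide alone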
HSV augment: enhancers of HSV replication in host cells, fold increase, host cell viability. HSV replication augmentation in cells. maximum fold increase. 0.005% of 220,000 active; in the data active = maximum fold increase above about 1.5; inconclusive = no clear call, values can overlap the other calls; tested in PC3 cells
* marks the source's active call; other numbers are inactive results; i = inactive; ? = inconclusive; · = no result shown.

SMILES	Furin inh	EP2 modulator	PGE2 EP2 inh	Wee1 degr inh	p47phox inh	HSV augment
CC(C)CC(=O)NC(=S)Nc1ccc(N2CCCC2)c(Cl)c1	-18	9	8	10*	-11	i
O=C(CN1C(=O)C2C3CCC(C3)C2C1=O)N1CCC(n2nnc(-c3ccccc3)n2)CC1 (centres undefined)	·	-25	·	·	·	·
O=C1C(N2CCOCC2)=C(n2nnc3ccccc32)C(=O)c2ccccc21	-12	-3	40*	-2	4	i
CCC(=O)Nc1cccc(-c2cn3ccccc3n2)c1	-20	-15	9	0	-8	i
O=C(N/N=C/c1ccc(-c2cccc([N+](=O)[O-])c2)o1)c1ccc([N+](=O)[O-])cc1	0	-74	8	9.2*	4	i
Cc1ccc(C(c2nnnn2C2CCCC2)N2CCc3ccccc32)cc1 (centres undefined)	-9	44	5	9.1*	-39	i
CC(=O)c1ccc(S(=O)(=O)N2CCC(C)CC2)cc1	·	-24	11	·	·	·
CC1CCN(S(=O)(=O)c2ccc(S(=O)(=O)N(CC(=O)Nc3ccccc3)C3CC3)cc2)CC1	·	18	11	·	·	·
O=C(CN1CCC(C(=O)c2ccccc2)CC1)NCc1cccs1	·	0	11	·	·	·
C/C(CC(=O)Nc1ccc2c(c1)OCO2)=N\NC(=O)C(c1ccccc1)c1ccccc1	-10	27	10	-2	-1	i
O=C(O)c1cccc(N2C(=O)/C(=C/c3ccc(SCc4ccc(Cl)cc4)o3)SC2=S)c1	-13	35	5	12*	-174	i
Cc1ccc(C)c(OCCCC(=O)Nc2ccc(S(=O)(=O)Nc3ncccn3)cc2)c1	·	6	7	·	·	·
CN(C)c1ccc(N=Nc2cccc3ccoc23)cc1	3	-14	5	9.0*	-34	i
CC(=O)Oc1ccc(N(c2ccccc2)S(=O)(=O)c2ccc(C)cc2)cc1	-20	61*	9	1	-12	i
COCCNC(=O)/C(C#N)=C/c1ccc(OCc2ccccc2)cc1	-11	-28	12	1	-9	i
Cc1sc2nc(CN(Cc3ccccc3)C(=O)C3CCC3)[nH]c(=O)c2c1C	·	24	10	·	·	·
CCC1Oc2ccc(C)cc2N(CC(=O)N(Cc2ccc(F)cc2)CC2CCCO2)C1=O (centres undefined)	·	50	11	·	·	·
COc1ccccc1-n1cnnc1SCC(=O)Nc1ncc(Cl)cc1Cl	-18	-34	12	-2	-6	i
COc1ccccc1-c1ccc(SCc2ccccc2)nn1	-25	19	2	6	-10	i
Cc1cccc(N(CC(=O)NC(C)(C)C)C(=O)c2csnn2)c1	·	7	11	·	·	·
CC(C)Cc1nnc(NC(=O)c2cc(-c3ccncc3)nc3ccccc23)s1	-18	-42	5	9.2*	-5	i
O=C(Nc1cccc(-c2cn3ccccc3n2)c1)c1cccc(Cl)c1	-14	-14	61*	3	18	i
CCOP1(=O)OCC2OC(n3cnc4c(N)ncnc43)C(O)C2O1 (centres undefined)	-25	104*	5	0	-12	i
COc1cc2oc(=O)c(Br)c(C)c2c(OC)c1OC	-8	44	44*	-1	-9	i
CC(=O)c1ccc(S(=O)(=O)N2CCCCCC2)cc1	·	-27	94*	·	·	·
SMILES	Furin inh	EP2 modulator	PGE2 EP2 inh	Wee1 degr inh	p47phox inh	HSV augment
Cc1ccc2nc(SCC(=O)c3ccccc3)c(C#N)cc2c1	·	-7	12	·	·	·
CCOC(=O)c1cccc(N2C(=O)c3ccccc3S2(=O)=O)c1	-17	21	·	-1	81*	·
COC(=O)CN1C(=O)C(O)=C(C(C)=O)C1c1ccc(OC)c(OC)c1 (centres undefined)	·	-7	5	·	·	·
Cc1cc2cc3c(cc2nc1SCC(=O)c1ccccc1)OCO3	·	70*	13	·	·	·
O=C(NCCNC(=O)c1ccco1)c1cccc(Cl)c1	·	9	7	·	·	·
CCc1oc(C(=O)O)cc1CN(CC)CC	-15	16	4	1	-2	i

Screens (PubChem)
